Paper PMC11006913
Numbering of substitutions follows the chain as printed.

What was measured:
Experiment in all cases: PBM; 200 nM protein, PBS
Settings in all cases: dsDNA, one strand shown
SHOX [1] = target: SHOX (Homo sapiens, UniProt O15266 103-189)
PAX4 [2] = target: T1, PAX4 (Homo sapiens, UniProt O43316 9-242, R200K)
T1 sequence: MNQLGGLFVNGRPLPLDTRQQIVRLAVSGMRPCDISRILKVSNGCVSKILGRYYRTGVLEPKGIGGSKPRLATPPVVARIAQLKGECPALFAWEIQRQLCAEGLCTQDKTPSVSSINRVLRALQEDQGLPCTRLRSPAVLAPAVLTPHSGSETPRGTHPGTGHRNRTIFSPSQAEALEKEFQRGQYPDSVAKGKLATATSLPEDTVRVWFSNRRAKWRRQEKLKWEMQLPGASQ

PAX4 [3] = target: T2, PAX4 (Homo sapiens, UniProt O43316 9-242)
T2 sequence: T1 sequence with K192R

ALX1 [4] = target: ALX1 (Homo sapiens, UniProt Q15699 118-204, L144V)
ALX1 (Homo sapiens, UniProt Q15699 118-204, L144V), sequence (Q15699 118-204 L144V): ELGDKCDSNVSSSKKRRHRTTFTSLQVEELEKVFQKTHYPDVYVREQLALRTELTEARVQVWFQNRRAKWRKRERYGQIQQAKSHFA

PAX4 [5] = target: T3, PAX4 (Homo sapiens, UniProt O43316 9-242, R200Q)
T3 sequence: T1 sequence with K192Q

SHOX [6] = target: SHOX (Homo sapiens, UniProt O15266 103-189, R173C)
SHOX (Homo sapiens, UniProt O15266 103-189, R173C), sequence (O15266 103-189 R173C): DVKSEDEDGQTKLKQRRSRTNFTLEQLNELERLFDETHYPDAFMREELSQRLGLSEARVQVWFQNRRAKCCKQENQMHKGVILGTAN

ALX1 [7] = target: ALX1 (Homo sapiens, UniProt Q15699 118-204, L144R)
ALX1 (Homo sapiens, UniProt Q15699 118-204, L144R), sequence (Q15699 118-204 L144R): as the sequence (Q15699 118-204 L144V) above, with V27R counted along it

PAX4 [8] = target: T4, PAX4 (Homo sapiens, UniProt O43316 9-242, F177V)
T4 sequence: T1 sequence with F169V, K192R

PAX4 [9] = target: T5, PAX4 (Homo sapiens, UniProt O43316 9-242, F177Y)
T5 sequence: T1 sequence with F169Y, K192R

HESX1 [10] = target: HESX1 (Homo sapiens, UniProt Q9UBX0 95-180, R109Q)
HESX1 (Homo sapiens, UniProt Q9UBX0 95-180, R109Q), sequence (Q9UBX0 95-180 R109Q): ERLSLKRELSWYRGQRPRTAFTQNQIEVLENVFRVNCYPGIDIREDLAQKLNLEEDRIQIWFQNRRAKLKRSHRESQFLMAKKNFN

PROP1 = PROP1 (Homo sapiens, UniProt O75360 56-141, R99H)
PROP1, sequence (O75360 56-141 R99H): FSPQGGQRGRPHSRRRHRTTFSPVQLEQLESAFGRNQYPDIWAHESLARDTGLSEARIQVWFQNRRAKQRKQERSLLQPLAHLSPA

HESX1 [11] = target: HESX1 (Homo sapiens, UniProt Q9UBX0 95-180, P111T)
HESX1 (Homo sapiens, UniProt Q9UBX0 95-180, P111T), sequence (Q9UBX0 95-180 P111T): as the sequence (Q9UBX0 95-180 R109Q) above, with Q15R, P17T counted along it

PAX4 [12] = target: T6, PAX4 (Homo sapiens, UniProt O43316 9-242, R227W)
T6 sequence: T1 sequence with K192R, R219W

ALX1 [13] = target: ALX1 (Homo sapiens, UniProt Q15699 118-204)
ALX1 (Homo sapiens, UniProt Q15699 118-204), sequence (Q15699 118-204): as the sequence (Q15699 118-204 L144V) above, with V27L counted along it

HESX1 [14] = target: HESX1 (Homo sapiens, UniProt Q9UBX0 95-180, F115L)
HESX1 (Homo sapiens, UniProt Q9UBX0 95-180, F115L), sequence (Q9UBX0 95-180 F115L): as the sequence (Q9UBX0 95-180 R109Q) above, with Q15R, F21L counted along it

MSX2 [15] = target: MSX2 (Homo sapiens, UniProt P35548 130-214, R199I)
MSX2 (Homo sapiens, UniProt P35548 130-214, R199I), sequence (P35548 130-214 R199I): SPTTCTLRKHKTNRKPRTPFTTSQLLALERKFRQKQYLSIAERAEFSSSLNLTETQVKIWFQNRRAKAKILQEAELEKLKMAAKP

MSX2 [16] = target: MSX2 (Homo sapiens, UniProt P35548 130-214)
MSX2 (Homo sapiens, UniProt P35548 130-214), sequence (P35548 130-214): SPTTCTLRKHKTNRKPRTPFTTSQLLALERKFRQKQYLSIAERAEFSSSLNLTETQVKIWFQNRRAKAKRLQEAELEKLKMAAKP

MSX2 [17] = target: MSX2 (Homo sapiens, UniProt P35548 130-214, F161Y)
MSX2 (Homo sapiens, UniProt P35548 130-214, F161Y), sequence (P35548 130-214 F161Y): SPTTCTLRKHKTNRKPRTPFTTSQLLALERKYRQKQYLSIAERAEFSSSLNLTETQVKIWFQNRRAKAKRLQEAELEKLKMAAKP

SHOX (Homo sapiens, UniProt O15266 103-189), sequence (O15266 103-189): as the sequence (O15266 103-189 R173C) above, with C71R counted along it

Sequence	binding signal (SHOX [1])	binding signal (PAX4 [2])	binding signal (PAX4 [3])	binding signal (ALX1 [4])	binding signal (PAX4 [5])	binding signal (SHOX [6])	binding signal (ALX1 [7])	binding signal (PAX4 [8])	binding signal (PAX4 [9])	binding signal (HESX1 [10])	binding signal (PROP1)	binding signal (HESX1 [11])	binding signal (PAX4 [12])	binding signal (ALX1 [13])	binding signal (HESX1 [14])	binding signal (MSX2 [15])	binding signal (MSX2 [16])	binding signal (MSX2 [17])
AATTAGGG	11.7 upbm affinity estimate (log intensity, higher = more binding, comparable within an allelic series)	11.6 upbm affinity estimate (log intensity, higher = more binding, comparable within an allelic series)	12.2 upbm affinity estimate (log intensity, higher = more binding, comparable within an allelic series)	11.4 upbm affinity estimate (log intensity, higher = more binding, comparable within an allelic series)	11.8 upbm affinity estimate (log intensity, higher = more binding, comparable within an allelic series)	9.29 upbm affinity estimate (log intensity, higher = more binding, comparable within an allelic series)	10.8 upbm affinity estimate (log intensity, higher = more binding, comparable within an allelic series)	10.3 upbm affinity estimate (log intensity, higher = more binding, comparable within an allelic series)	10.8 upbm affinity estimate (log intensity, higher = more binding, comparable within an allelic series)	8.69 upbm affinity estimate (log intensity, higher = more binding, comparable within an allelic series)	10.9 upbm affinity estimate (log intensity, higher = more binding, comparable within an allelic series)	10.1 upbm affinity estimate (log intensity, higher = more binding, comparable within an allelic series)	10.8 upbm affinity estimate (log intensity, higher = more binding, comparable within an allelic series)	12 upbm affinity estimate (log intensity, higher = more binding, comparable within an allelic series)	–	–	–	–
AATTAGAC	11.4 upbm affinity estimate (log intensity, higher = more binding, comparable within an allelic series)	11.7 upbm affinity estimate (log intensity, higher = more binding, comparable within an allelic series)	12.2 upbm affinity estimate (log intensity, higher = more binding, comparable within an allelic series)	–	12 upbm affinity estimate (log intensity, higher = more binding, comparable within an allelic series)	9.23 upbm affinity estimate (log intensity, higher = more binding, comparable within an allelic series)	–	10.6 upbm affinity estimate (log intensity, higher = more binding, comparable within an allelic series)	11 upbm affinity estimate (log intensity, higher = more binding, comparable within an allelic series)	8.68 upbm affinity estimate (log intensity, higher = more binding, comparable within an allelic series)	–	–	11 upbm affinity estimate (log intensity, higher = more binding, comparable within an allelic series)	–	7.81 upbm affinity estimate (log intensity, higher = more binding, comparable within an allelic series)	–	–	–
AATTAGAG	11.6 upbm affinity estimate (log intensity, higher = more binding, comparable within an allelic series)	11.7 upbm affinity estimate (log intensity, higher = more binding, comparable within an allelic series)	12.2 upbm affinity estimate (log intensity, higher = more binding, comparable within an allelic series)	–	12 upbm affinity estimate (log intensity, higher = more binding, comparable within an allelic series)	9.13 upbm affinity estimate (log intensity, higher = more binding, comparable within an allelic series)	–	10.4 upbm affinity estimate (log intensity, higher = more binding, comparable within an allelic series)	10.9 upbm affinity estimate (log intensity, higher = more binding, comparable within an allelic series)	–	–	–	10.8 upbm affinity estimate (log intensity, higher = more binding, comparable within an allelic series)	–	–	12.1 upbm affinity estimate (log intensity, higher = more binding, comparable within an allelic series)	13.3 upbm affinity estimate (log intensity, higher = more binding, comparable within an allelic series)	13.1 upbm affinity estimate (log intensity, higher = more binding, comparable within an allelic series)
ACCGGCTG	7.1 upbm affinity estimate (log intensity, higher = more binding, comparable within an allelic series)	–	–	–	–	7.13 upbm affinity estimate (log intensity, higher = more binding, comparable within an allelic series)	–	–	–	–	–	–	–	–	–	9.47 upbm affinity estimate (log intensity, higher = more binding, comparable within an allelic series)	9.51 upbm affinity estimate (log intensity, higher = more binding, comparable within an allelic series)	9.53 upbm affinity estimate (log intensity, higher = more binding, comparable within an allelic series)
